Drawing on PubChem BioAssay, this text covers inhibition for 16 molecules.

SMILES strings stand for the structures. The source made the active and inactive calls.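 How the source made its calls: active means inhibition at or above 50% relative to wild type and mutant plate controls; inactive means inhibition below 50%.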

This test can be described thus: inhibitors of Chlamydomonas gravitaxis, primary screen, whole organism, Chlamydomonas reinhardtii, WT vs cilia-less mutant, absorbance, 96-well (AID 463189).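 Further: 0% = wild type cc124 cells in DMSO and 100% = ciliumless bld1 mutant cells.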 The following applies: OD600 absorbance, 2 days, at 10 µM, hits give high values.
For `C=CCN1CC[C@]23c4c5ccc(O)c4O[C@H]2/C(=N/NC(=O)c2ccccc2)CC[C@@]3(O)[C@H]1C5`, the inhibition was 2.64% (inactive).
On to `CC1(C(=O)O)C2CCC(O2)C1(C)C(=O)O` (stereo unspecified), for which the inhibition is -0.9% (inactive).
Consider `COc1ccc2c(c1)[C@@]13CCCC[C@H]1[C@@H](C2)NCC3`, for which the inhibition is 4.9% (inactive).
For `C=CCN1C[C@@H](C)N([C@H](c2ccc(C(=O)N(CC)CC)cc2)c2cccc(OC)c2)C[C@@H]1C` the value was -6.39% (inactive); for `NC(=O)CI`, -0.903% (inactive).
The result for `N[C@@]1(C(=O)O)CC[C@@H](C(=O)O)C1` reads 5% (inactive); that for `CN1CCN(c2ccc3ccccc3n2)CC1`, 23.3% (inactive).
The result for `C[N+]1(C)C2CCC1CC(OC(=O)c1c[nH]c3ccccc13)C2` (stereo unspecified) reads 8.92% (inactive).
For the molecule `C[C@H](N)CN1CCc2ccc(Br)cc21`, the inhibition is -3.37% (inactive).
For `COC[C@H]1OC(=O)c2coc3c2[C@@]1(C)C1=C(C3=O)C2CCC(=O)[C@@]2(C)C[C@H]1OC(C)=O` (stereo partly specified), the inhibition was 4.09% (inactive).
As to `CCCN1CCC[C@@H](c2cccc(O)c2)C1`, the inhibition was 0.338% (inactive).
The result for `CC(N)c1cccc(Cl)c1Cl` (stereo unspecified) reads -4.86% (inactive); that for `CC(C)CC(NP(=O)(O)O[C@@H]1O[C@@H](C)[C@H](O)[C@@H](O)[C@H]1O)C(=O)NC(Cc1c[nH]c2ccccc12)C(=O)O` (stereo partly specified), 5.76% (inactive); that for `NC(C(=O)O)c1cc(=O)[nH]o1` (stereo unspecified), 6.42% (inactive).
With `NC(=O)c1cc(N2CC2)c([N+](=O)[O-])cc1[N+](=O)[O-]`, the inhibition is -4% (inactive).
For `CCC1(c2ccc(N)cc2)CCC(=O)NC1=O` (stereo unspecified) the value was -0.133% (inactive).

One may read the inhibition as the drop in the measured response relative to a control, in per cent.
